# Results published in PubChem BioAssay (NCATS).
# Where “and” joins values, the source holds several entries; their conditions need not be identical. Equal values may be shown once. Records with an inconclusive call do not appear. Where a call stands in place of a potency, no number is given. More than one record can exist for a structure, and the calls need not agree. Calls of active or inactive are those of the source. The call rests on the fitted dose curve; in most records, active means well fitted curve in the direction sought with a large enough effect; inconclusive means small, poorly fitted or top-dose-only effect, or another doubt; inactive means no such curve, though single readings can be large; an effect the other way counts as inactive or inconclusive.
# Experiments:
# [1] = Primary qHTS for inhibitors of nuclear receptor binding SET domain protein 2 (NSD2) in an isogenic RCH-ACV NSD2 p.E1099K mutant (9B) (AID 1645876); further: nearly all actives have a fitted effect of over 70% in size; further: potency means the concentration at half of the fitted maximal effect
# [2] = Primary qHTS for inhibitors of nuclear receptor binding SET domain protein 2 (NSD2) in an RCH-ACV wild type WT cells (2C) (AID 1645877); further: nearly all actives have a fitted effect of over 70% in size; further: potency means the concentration at half of the fitted maximal effect
# [3] = target: Catechol O-methyltransferase (Homo sapiens) (UniProt P21964); experiment: Confirmatory Screen for Target Class Profiling of Small Molecule Inhibitors of Methyltransferases (AID 1745852); details: MTase-Glo luminescence, SAH detection, recombinant enzyme; measured here: COMT max response; stronger effect = lower value
# Catechol O-methyltransferase (Homo sapiens), sequence (P21964 whole entry, looked up): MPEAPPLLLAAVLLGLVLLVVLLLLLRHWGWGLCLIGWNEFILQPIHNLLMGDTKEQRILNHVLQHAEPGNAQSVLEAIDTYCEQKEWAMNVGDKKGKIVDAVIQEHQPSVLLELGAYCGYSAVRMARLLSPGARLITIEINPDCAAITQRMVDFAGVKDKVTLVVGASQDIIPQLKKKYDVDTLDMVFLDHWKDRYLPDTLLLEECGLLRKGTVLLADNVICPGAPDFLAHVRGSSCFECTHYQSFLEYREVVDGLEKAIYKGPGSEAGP
# [4] = target: Guanidinoacetate N-methyltransferase (Homo sapiens) (UniProt Q14353); experiment: as above; details: MTase-Glo luminescence, SAH detection, recombinant enzyme; at 57.3 µM (top of the series)
# [5] = target: Nicotinamide N-methyltransferase (Homo sapiens) (UniProt P40261); experiment: as above; details: MTase-Glo luminescence, SAH detection, recombinant enzyme; measured here: NNMT max response; stronger effect = lower value
# Nicotinamide N-methyltransferase (Homo sapiens), sequence (P40261 whole entry, looked up): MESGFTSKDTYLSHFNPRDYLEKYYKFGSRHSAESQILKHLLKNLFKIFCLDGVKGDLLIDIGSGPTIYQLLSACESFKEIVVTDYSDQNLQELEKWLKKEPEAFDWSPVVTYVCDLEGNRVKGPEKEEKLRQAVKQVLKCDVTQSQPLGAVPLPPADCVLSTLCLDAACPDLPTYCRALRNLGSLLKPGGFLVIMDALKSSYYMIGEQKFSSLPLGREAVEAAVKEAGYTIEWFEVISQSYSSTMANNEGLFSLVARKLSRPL
# [6] = target: Phenylethanolamine N-methyltransferase (Homo sapiens) (UniProt P11086); experiment: as above; details: MTase-Glo luminescence, SAH detection, recombinant enzyme; measured here: PNMT max response; stronger effect = lower value
# Phenylethanolamine N-methyltransferase (Homo sapiens), sequence (P11086 whole entry, looked up): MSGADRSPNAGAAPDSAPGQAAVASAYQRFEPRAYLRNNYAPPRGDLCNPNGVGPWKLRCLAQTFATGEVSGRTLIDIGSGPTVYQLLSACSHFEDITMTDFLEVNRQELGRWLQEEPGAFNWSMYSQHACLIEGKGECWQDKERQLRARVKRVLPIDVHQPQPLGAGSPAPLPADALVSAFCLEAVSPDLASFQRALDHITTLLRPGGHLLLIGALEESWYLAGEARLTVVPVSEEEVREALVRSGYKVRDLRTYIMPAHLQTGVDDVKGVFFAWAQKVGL
# [7] = Viability counterscreen for antagonist of constitutive androstane receptor (CAR) against the NCATS DSHEA and TCM libraries (AID 1794837);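 further: compound exposure lasted 24 h before viability reading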
# Outline: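 HepG2-CYP2B6-hCAR cells, 2,500/well, were exposed 24 hr at 37C to substances together with 48 uM CITCO (final). Viability was read as CellTiter-Fluor fluorescence (Ex/Em 405/540 nm) after 1 hr.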
# [8] = Viability counterscreen for agonist of constitutive androstane receptor (CAR) against the NCATS DSHEA and TCM libraries (AID 1794838);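 further: HepG2 cells with CYP2B6 reporter and hCAR plus 0.75 µM PK11195 antagonist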
# Outline: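 HepG2-CYP2B6-hCAR cells (2,500/well) treated 24 h at 37C with compounds plus 0.75 uM PK11195; viability read by CellTiter-Fluor fluorescence, Ex/Em 405/540 nm.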
# [9] = target: Nuclear receptor subfamily 1 group I member 3 (Homo sapiens) (UniProt Q14994); experiment: Primary qHTS for agonist of constitutive androstane receptor (CAR) against the NCATS DSHEA and TCM libraries (AID 1794839);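 further: HepG2 cells expressing human CAR with a CYP2B6 reporter plus PK11195 antagonist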
# Nuclear receptor subfamily 1 group I member 3 (Homo sapiens), sequence (Q14994 whole entry, looked up): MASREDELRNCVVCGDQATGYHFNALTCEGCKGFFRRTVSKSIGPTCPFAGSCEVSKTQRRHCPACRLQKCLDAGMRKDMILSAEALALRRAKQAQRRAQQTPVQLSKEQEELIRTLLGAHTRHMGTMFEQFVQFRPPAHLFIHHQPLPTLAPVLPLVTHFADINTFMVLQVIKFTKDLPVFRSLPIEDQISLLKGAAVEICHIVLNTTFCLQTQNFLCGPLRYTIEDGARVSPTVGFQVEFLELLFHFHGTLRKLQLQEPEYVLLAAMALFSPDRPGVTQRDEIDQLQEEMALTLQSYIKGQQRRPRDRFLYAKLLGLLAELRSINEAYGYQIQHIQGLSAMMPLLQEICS
# Outline: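 HepG2-CYP2B6-hCAR cells, 2,500/well, attached 5 h, then dosed with 0.75 µM PK11195 (final) for 24 h at 37 °C. Luciferase luminescence read (ONE-Glo); CellTiter-Fluor viability (Ex/Em 405/540 nm) in same wells; CITCO positive control.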
# [10] = HepG2 viability counterscreen (readout 2: ATP content) against the NCATS DSHEA and TCM libraries (AID 1794840)
# Outline: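 HepG2 cells, 1,000/well, attached ~4 h, then exposed ~24 h at 37C to substances. Protease activity read by fluorescence of 25 uM GF-AFC (Ex/Em 380/510 nm) after 30 min; ATP then by CellTiter-Glo luminescence.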
# [11] = target: Rap guanine nucleotide exchange factor 3 (Homo sapiens) (UniProt O95398); experiment: Confirmatory qHTS for agonist of cAMP-regulated guanine nucleotide exchange factor 3 (EPAC1) (AID 1645881);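 further: EPAC1 catalysed release of BODIPY-GDP from Rap1B seen as fluorescence loss; nearly all actives have a fitted effect of over 75% in size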
# Rap guanine nucleotide exchange factor 3 (Homo sapiens), sequence (O95398 whole entry, looked up): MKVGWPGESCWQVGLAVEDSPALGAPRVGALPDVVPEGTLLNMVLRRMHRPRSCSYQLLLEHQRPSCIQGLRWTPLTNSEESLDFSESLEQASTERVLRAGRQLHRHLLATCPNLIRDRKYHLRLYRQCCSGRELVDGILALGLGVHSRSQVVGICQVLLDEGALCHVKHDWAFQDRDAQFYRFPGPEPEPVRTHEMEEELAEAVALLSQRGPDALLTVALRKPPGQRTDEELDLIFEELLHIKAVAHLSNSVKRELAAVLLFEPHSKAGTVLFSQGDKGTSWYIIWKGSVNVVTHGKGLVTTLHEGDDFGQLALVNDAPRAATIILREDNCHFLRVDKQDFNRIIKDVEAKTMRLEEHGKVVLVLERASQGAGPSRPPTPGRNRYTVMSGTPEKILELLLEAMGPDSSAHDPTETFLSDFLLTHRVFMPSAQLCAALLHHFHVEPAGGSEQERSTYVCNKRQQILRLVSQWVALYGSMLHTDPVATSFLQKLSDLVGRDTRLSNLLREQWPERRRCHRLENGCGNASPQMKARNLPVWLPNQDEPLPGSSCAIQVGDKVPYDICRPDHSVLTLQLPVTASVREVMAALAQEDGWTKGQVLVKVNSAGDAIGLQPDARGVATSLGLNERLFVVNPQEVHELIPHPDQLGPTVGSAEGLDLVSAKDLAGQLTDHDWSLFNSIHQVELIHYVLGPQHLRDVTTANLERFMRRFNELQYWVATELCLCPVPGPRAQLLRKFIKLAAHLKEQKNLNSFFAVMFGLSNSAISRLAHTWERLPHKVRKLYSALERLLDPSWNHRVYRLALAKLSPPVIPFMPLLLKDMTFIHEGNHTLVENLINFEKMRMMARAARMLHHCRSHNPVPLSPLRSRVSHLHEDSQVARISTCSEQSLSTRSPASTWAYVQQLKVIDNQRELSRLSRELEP
# [12] = target: Rap guanine nucleotide exchange factor 4 (Homo sapiens) (UniProt Q8WZA2); experiment: Confirmatory qHTS for agonist of cAMP-regulated guanine nucleotide exchange factor 4 (EPAC2) (AID 1645884);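 further: nucleotide exchange releases bodipy-GDP from Rap1 and this lowers its fluorescence; nearly all actives have a fitted effect of over 65% in size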
# Rap guanine nucleotide exchange factor 4 (Homo sapiens), sequence (Q8WZA2 whole entry, looked up): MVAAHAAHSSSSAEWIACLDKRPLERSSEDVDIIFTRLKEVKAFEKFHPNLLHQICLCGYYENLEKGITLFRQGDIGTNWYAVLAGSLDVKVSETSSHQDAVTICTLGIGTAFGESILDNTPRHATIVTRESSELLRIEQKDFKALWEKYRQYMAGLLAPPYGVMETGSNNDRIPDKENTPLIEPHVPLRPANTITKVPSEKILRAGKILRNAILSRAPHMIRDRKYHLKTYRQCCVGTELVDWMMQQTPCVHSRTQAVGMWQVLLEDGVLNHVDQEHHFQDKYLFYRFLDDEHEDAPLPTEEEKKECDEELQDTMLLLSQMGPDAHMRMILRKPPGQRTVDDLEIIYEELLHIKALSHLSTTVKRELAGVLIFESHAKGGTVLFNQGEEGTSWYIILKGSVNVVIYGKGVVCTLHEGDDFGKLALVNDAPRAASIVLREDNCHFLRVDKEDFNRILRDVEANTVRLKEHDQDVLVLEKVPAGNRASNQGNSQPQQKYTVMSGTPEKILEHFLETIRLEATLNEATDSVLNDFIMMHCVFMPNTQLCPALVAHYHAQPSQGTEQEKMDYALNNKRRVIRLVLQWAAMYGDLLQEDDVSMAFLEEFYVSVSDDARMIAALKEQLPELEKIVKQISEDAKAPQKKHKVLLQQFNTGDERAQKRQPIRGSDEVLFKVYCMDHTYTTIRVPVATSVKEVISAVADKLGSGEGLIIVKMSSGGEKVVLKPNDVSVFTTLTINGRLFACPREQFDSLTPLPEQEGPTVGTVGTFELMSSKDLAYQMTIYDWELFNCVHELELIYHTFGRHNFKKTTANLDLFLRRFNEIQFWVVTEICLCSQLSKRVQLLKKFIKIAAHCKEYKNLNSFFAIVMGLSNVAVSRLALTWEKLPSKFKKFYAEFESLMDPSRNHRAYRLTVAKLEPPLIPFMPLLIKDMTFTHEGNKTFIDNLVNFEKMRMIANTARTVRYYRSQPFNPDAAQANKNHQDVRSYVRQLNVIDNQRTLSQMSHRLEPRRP
# [13] = target: Rap guanine nucleotide exchange factor 4 (Homo sapiens) (UniProt Q8WZA2); experiment: Confirmatory qHTS for antagonist of cAMP-regulated guanine nucleotide exchange factor 4 (EPAC2) (AID 1645885); further: nearly all actives have a fitted effect of over 25% in size; further: potency means the concentration at half of the fitted maximal effect
# [14] = target: Rap guanine nucleotide exchange factor 3 (Homo sapiens) (UniProt O95398); experiment: Confirmatory qHTS for antagonist of cAMP-regulated guanine nucleotide exchange factor 3 (EPAC1) (AID 1645880); further: nearly all actives have a fitted effect of over 55% in size
# Outline: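 Nucleotide exchange uses 100 nM EPAC1, 250 nM RAP1B-BODIPY-GDP and 50 uM GDP, with compounds in a concentration-titration series. After 5 min at room temperature, fluorescence (480 nm ex/540 nm em) is read every 5 min for 30 min. Data are normalized to control ATA and DMSO.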
structure (smiles),measurement,setting,value
CCN1CCC[C@H]1CNC(=O)c1c(OC)ccc(Br)c1OC,Potency,[1],inactive
same,Potency,[2],inactive
OC[C@H]1O[C@H](O[C@]2(CCl)O[C@H](CCl)[C@@H](O)[C@@H]2O)[C@H](O)[C@@H](O)[C@H]1Cl,Potency,[1],inactive
same,Potency,[2],inactive
CC(C)(CO)[C@@H](O)C(=O)NCCCO,Potency,[1],inactive
same,Potency,[2],inactive
C[C@@H]1CN(CCCn2c3ccccc3c3ccccc32)C[C@H](C)N1,Potency,[1],26.6 µM (active)
same,Potency,[2],23.7 µM (active)
CCOc1ccc2nc3cc(N)ccc3c(N)c2c1,Potency,[1],5.96 µM (active)
same,Potency,[2],5.31 µM (active)
C[C@H](CCC(=O)O)[C@H]1CC[C@H]2[C@@H]3C(=O)C[C@@H]4CC(=O)CC[C@]4(C)[C@H]3CC(=O)[C@]12C,Potency,[1],inactive
same,Potency,[2],inactive
CN(C)C(=S)SC(=S)N(C)C,Potency,[1],2.11 µM (active)
same,Potency,[2],2.99 µM (active)
CCCN1CCCC[C@H]1C(=O)Nc1c(C)cccc1C,Potency,[1],inactive
same,Potency,[2],inactive
CC(C)=CCC1C(=O)N(c2ccccc2)N(c2ccccc2)C1=O,Potency,[1],16.8 µM (active)
same,Potency,[2],15 µM (active)
Cc1ccnc(NS(=O)(=O)c2ccc(N)cc2)n1,Potency,[1],inactive
same,Potency,[2],inactive
CC(=O)N/N=C/c1ccc([N+](=O)[O-])o1,Potency,[1],9.44 µM (active)
same,Potency,[2],8.41 µM (active)
COc1cc(C=C2CCC/C(=C\c3ccc(O)c(OC)c3)C2=O)ccc1O,Potency,[1],0.237 µM (active)
same,Potency,[2],0.188 µM (active)
C[C@H](O)C(=O)Nc1c(I)c(C(=O)NC(CO)CO)c(I)c(C(=O)NC(CO)CO)c1I,Potency,[1],inactive
same,Potency,[2],inactive
CC1(C)OC[C@@H](COC(=O)CCc2ccc(OC[C@@H](O)CNCCNC(=O)N3CCOCC3)cc2)O1,Potency,[1],inactive
same,Potency,[2],inactive
CC[N+](CC)(CCNC(=O)C(=O)NCC[N+](CC)(CC)Cc1ccccc1Cl)Cc1ccccc1Cl,Potency,[1],inactive
same,Potency,[2],inactive
CCCCCCC[N+](CC)(CC)CCCCc1ccc(Cl)cc1,Potency,[1],1.88 µM (active)
same,Potency,[2],1.88 µM (active)
CCOc1ccc(NC(=O)CC(C)O)cc1 (stereo not drawn),Potency,[1],inactive
same,Potency,[2],inactive
Nc1ccc(/C=C/c2ccc(N)cc2S(=O)(=O)O)c(S(=O)(=O)O)c1,outcome,[1],inactive [at 0.588 µM]
same,outcome,[2],inactive [at 0.588 µM]
Cc1cccn2c(=O)c(-c3nnn[nH]3)cnc12,Potency,[1],inactive
same,Potency,[2],inactive
COc1cc(N)c(Cl)cc1C(=O)NC1CCN(CCCOc2ccc(F)cc2)CC1OC (stereo not drawn),Potency,[1],15 µM (active)
same,Potency,[2],21.1 µM (active)
CN1CCC(=C2c3ccccc3Sc3ccccc32)CC1,Potency,[1],16.8 µM (active)
same,Potency,[2],11.9 µM (active)
CC(C)n1nc(-c2cc3cc(O)ccc3[nH]2)c2c(N)ncnc21,Potency,[1],29.9 nM (active) and 3.32 µM (active)
same,Potency,[2],47.3 nM (active) and 3.32 µM (active)
Cc1c(F)c(N2CCNC(C)C2)cc2c1c(=O)c(C(=O)O)cn2C1CC1 (stereo not drawn),Potency,[1],inactive
same,Potency,[2],inactive
COC(=O)[C@@H]1CC2=CC(=O)CC[C@]2(C)[C@@]23O[C@@H]2C[C@@]2(C)[C@@H](CC[C@@]24CCC(=O)O4)[C@H]13,Potency,[1],inactive
same,Potency,[2],inactive
CC(C)(C)CC(C)(C)c1ccc(OCCOCC[N+](C)(C)Cc2ccccc2)cc1,activity,[3],-13.4%
same,"activity change, negative = inhibition",[4],-8.7%
same,activity,[5],-59.7%
same,activity,[6],-7.81%
NC(=NCCCCCCN=C(N)/N=C(\N)Nc1ccc(Cl)cc1)/N=C(\N)Nc1ccc(Cl)cc1,activity,[3],-5.42%
same,"activity change, negative = inhibition",[4],0.888%
same,activity,[5],-51.5%
same,activity,[6],-67.4%
O=c1ccc2ccccc2o1,outcome,[7],inactive
same,outcome,[8],inactive
same,outcome,[9],inactive
same,outcome,[10],inactive
CC(=O)OCC(=O)[C@@]12N=C(C)O[C@@H]1C[C@H]1[C@@H]3CCC4=CC(=O)C=C[C@]4(C)[C@H]3[C@@H](O)C[C@@]12C,Potency,[2],150 nM (active) and 417 nM (active)
Cc1ccc(Nc2c(F)cccc2Cl)c(CC(=O)O)c1,Potency,[2],inactive
C=CCc1ccc(O)c(OC)c1,Potency,[1],inactive
same,Potency,[2],inactive
same,outcome,[7],inactive
same,outcome,[8],inactive
same,outcome,[9],inactive
same,outcome,[10],inactive
CC(Cc1cccc(C(F)(F)F)c1)NCCOC(=O)c1ccccc1 (stereo not drawn),outcome,[11],inactive
same,Potency,[12],inactive
same,Potency,[13],49.4 µM (active)
CC(=O)Oc1ccc(C(c2ccc(OC(C)=O)cc2)c2ccccn2)cc1,Potency,[1],inactive
same,Potency,[14],inactive
same,outcome,[11],inactive
same,Potency,[12],inactive
same,Potency,[13],inactive and 44.1 µM (active)
CC(=O)OCC(=O)[C@@]1(O)CC[C@H]2[C@@H]3CCC4=CC(=O)C=C[C@]4(C)[C@H]3[C@@H](O)C[C@@]21C,Potency,[2],18.8 nM (active) and 183 nM (active)
O=C(CCCN1CCC(O)(c2ccc(Br)cc2)CC1)c1ccc(F)cc1,Potency,[2],18.8 µM (active)
